The inhibition is the change of the read-out against control, counted positive when it falls.

Out of some 220,000 compounds screened, about 2,000 (0.91%) were called active. About 2% were inconclusive and are not listed. These entries were drawn from the full list. Measured potencies and affinities stand elsewhere. Unmarked numbers belong to inactive results. Rule as the data show it: inconclusive = inhibition above about 80% without an active follow-up result; inactive = below that; test concentration not stated here.

The text below walks through data of PubChem BioAssay AID1626 (SRMLSC, 2009).

A short description of the assay: M. tuberculosis H37Rv growth inhibitors, H37Rv strain (AID 1626).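 Also: bacteria incubated seven days before Alamar blue readout; 0% = bacteria only wells and 100% = bacteria with antibiotic wells.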 The following applies: active compounds read high, concentration not given here.
`O=c1oc2ccccc2c(NCCO)c1[N+](=O)[O-]`: the inhibition was 0.19%.
In the case of `Cc1cc(C)cc(NC(=O)C2CCCC2)c1`, the inhibition is -9.17%.
As to `NC(=O)C1CCN(c2nc(-c3ccccc3)nc3c2oc2ccccc23)CC1`, the inhibition is 0.65%.
On to `OCCN(CCO)c1nc(-c2ccccc2)nc2c1oc1ccccc12`, for which the inhibition was 0.94%.
Regarding `O=C(O)C1CCN(c2nc(-c3ccccc3)nc3c2oc2ccccc23)CC1`, the inhibition was 2.63%.
As for `CCOC(=O)C1CCN(c2nc(-c3ccccc3)nc3c2oc2ccccc23)CC1`, the inhibition was 25.5%.
As for `COc1ccc(NC(=S)NCc2ccc(S(N)(=O)=O)cc2)c(OC)c1`, the inhibition was 6.58%.
Next, `O=C(NC1CCCC1)C(c1ccc(N2CCOCC2)cc1)N(Cc1ccccc1)C(=O)c1ccco1` (configuration not stated): -11.4%; `O=c1c(C(c2ccccc2)c2c(O)nc3n(c2=O)CCCS3)c(O)nc2n1CCCS2`: 7.37%; `Cc1cc(C)c(S(=O)(=O)N2CCC(C(=O)NCc3ccc(Cl)cc3Cl)CC2)c(C)c1`: 4.79%.
Next, `O=S(=O)(c1ccccc1Br)N1CCC(O)(c2cccnc2)CC1`: -4.98%.
As for `CCOc1ccccc1NC(=O)C1CCCN(S(=O)(=O)c2ccc(OC)c(C)c2)C1` (configuration not stated), the inhibition is -3.35%.
Next, `O=C(Nc1ccc(F)cc1)Nc1nnc(-c2ccccc2)o1`: -7.42%.
`NC(=O)c1oc2ccccc2c1NC(=O)c1nc2ccccc2s1`: the inhibition was -3.12%.
For the molecule `O=C(Nc1ccccc1)Nc1nnc(-c2ccccc2)o1`, the inhibition was 6.54%.
Turning to `O=C(Nc1nnc(-c2cccnc2)o1)c1ccccc1Cl`, the inhibition is 4.74%.
As for `O=C(Nc1nnc(-c2ccccc2)o1)Nc1ccc(F)cc1F`, the inhibition is 7.77%.
In the case of `O=C(Nc1ccccc1)c1nc2ccccc2s1`, the inhibition is 27.8%.
For `COc1ccc(CNC(=O)c2cnccn2)cc1`, the inhibition was -0.78%.
As to `COc1ccc(CCNC(=O)C2CCC(CNc3c(N4CCCC4)c(=O)c3=O)CC2)cc1OC` (configuration not stated), the inhibition was -2.59%.
Then `COC(=O)[C@@H]1CCCN1Cc1c(C(=O)N2CCOCC2)nc2c(C)cccn12`, with -6.22%; and `O=C(COc1ncnc2sccc12)N1CCN(C(=O)c2ccco2)CC1`, with -7.61%.
Then `CC1(C)CC(N=Cc2c(O)n(Cc3ccc4c(c3)OCO4)c(=O)c3ccccc23)CC(C)(C)N1`, with 15%; and `O=c1c2ccccc2c(C=NCCCN2CCOCC2)c(O)n1Cc1ccc2c(c1)OCO2`, with 4.72%.
In the case of `O=C(c1ccccc1-n1cccc1)N1N=C(C(F)F)CC1(O)C(F)F` (configuration not stated), the inhibition was -5.84%.
On to `Cc1ccc2occ(/C=N/NC(N)=S)c(=O)c2c1`, for which the inhibition was -2.35%.
Turning to `COc1ccc(C(=O)/C=C2\Sc3ccccc3N2C)cc1`, the inhibition was -4.42%.
On to `COc1cc(OC)cc(C(=O)/C=C2\Sc3ccccc3N2C)c1`, for which the inhibition is -9.58%.
As to `COc1ccc(CNC(=O)COC(=O)c2cncc(Br)c2)cc1`, the inhibition was -4.32%.
For `Cc1nc2cc(O)ccc2n1C`, the inhibition is -5.57%.
For the molecule `Cc1ccc(-c2cc(C(=O)Nc3cc(C)on3)c3ccccc3n2)cc1`, the inhibition was 6.46%.
Consider `COc1ccc(CNC(=O)c2cc(-c3ccncc3)nc3c(C)cc(C)cc23)cc1OC`, for which the inhibition is 6.31%.
With `Cc1cc(NC(=O)c2cc(-c3cccnc3)nc3c(C)c(C)ccc23)no1`, the inhibition was 13.3%.
With `COc1cccc(NC(=O)c2cc(-c3cccnc3)nc3c(Cl)cccc23)c1`, the inhibition was -0.99%.
Next, `COc1ccc(N(C(C)C(=O)Nc2cccnc2)S(C)(=O)=O)cc1` (configuration not stated): -6.21%.
`Cc1cc(C)c2nc(N3CCC(C(=O)N4CCN(C(=O)c5ccco5)CC4)CC3)sc2c1`: the inhibition is -2.47%.
Next, `O=C(NCc1cccc(Cl)c1)c1cc(COc2ccc3ncccc3c2)on1`: 58.2%; `COc1ccc(-n2nnc3c(=O)n(Cc4cccc(C)c4)cnc32)cc1`: -11.3%; `CCCOC(=O)CSc1nnc(-c2ccccc2Cl)o1`: 42.3%.
In the case of `CCOC(=O)C(C)Sc1ncc(-c2ccccc2)cn1` (configuration not stated), the inhibition was -6.07%.
Then `CCOC(=O)CSc1nnc(-c2cccc(Cl)c2)n1CC`, with -1.18%; and `CCSc1nnc(-c2ccc(Cl)cc2Cl)o1`, with 4.11%.
With `COc1ccccc1-c1nnc(SCC(=O)OC(C)C)o1`, the inhibition was 58.4%.
Then `CCOC(=O)C(C)Sc1ncc(OC)c(Sc2ccc(Cl)cc2)n1` (configuration not stated), with 7.19%; and `CC(C)OC(=O)CSc1nnc(-c2ccc(Cl)cc2Cl)n1N`, with -12.6%.
In the case of `CCOC(=O)CSc1ncc(-c2ccccc2)cn1`, the inhibition is 15%.
As to `O=C(CN1C(=O)c2cccc3cccc1c23)Nc1ccc(S(=O)(=O)Nc2nccs2)cc1`, the inhibition is -0.34%.
Consider `COC(=O)c1ccc(/C=N/OCC(=O)NC2CCCC(C)C2C)cc1` (configuration not stated), for which the inhibition is 10.8%.
Then `O=C(CSc1nc(-c2ccccc2)cs1)NCc1ccco1`, with 3.71%; and `COc1ccc(CC(=O)NC(C)(C)CC(C)=O)cc1OC`, with 6.3%.
Then `CSc1ccc(-c2nnn(Cc3ccc(C)cc3)n2)cc1`, with -7.23%; and `C=CCSc1nc(-c2ccc(OC)cc2)c(C#N)c(=O)n1CC=C`, with 15.4%; and `COc1ccc(/C=C/C(=O)NCC(=O)n2nc(C)cc2C)cc1`, with -7.73%.
On to `COc1ccc2[nH]c(=O)c(CN(C)C(=O)C3CCCCC3)cc2c1`, for which the inhibition was 4.58%.
In the case of `O=C1NC(=O)C2C1C(c1cccs1)NN2Cc1ccccc1` (configuration not stated), the inhibition is 3.37%.
Regarding `Cc1nn(CCC#N)c(NC(=O)c2ccc(Cl)cc2)c1P(=O)(Nc1ccc([N+](=O)[O-])cc1)N1CCOCC1` (configuration not stated), the inhibition is -25.7%.
In the case of `COc1ccc(-c2c(=O)n(OCc3ccccc3[N+](=O)[O-])c3ccccc3[n+]2[O-])c(OC)c1`, the inhibition was 2.69%.
In the case of `CCCNCc1cc(OC)c(OCc2ccccc2)cc1Br`, the inhibition was 6.93%.
Turning to `CCN1CCN(c2cc(C(C)C)nc3c(-c4ccccc4)c(C)nn23)CC1`, the inhibition was 11.2%.
Regarding `Cc1nn2c(N3CCN(C(=O)c4ccco4)CC3)cc(C(C)(C)C)nc2c1-c1ccccc1`, the inhibition is 32.7%.
On to `Cc1cc(N2CCN(Cc3ccccc3)CC2)n2nc(C)c(-c3ccccc3)c2n1`, for which the inhibition was -3.83%.
Consider `Cc1nn2c(N3CCN(C4CCCC4)CC3)cc(C(C)(C)C)nc2c1-c1ccccc1`, for which the inhibition is 8.34%.
